The source of these data is PubChem BioAssay (EPA / NIEHS).

Experiment [1] can be described thus: TOX21_p53_BLA_p2_viability: Viability Assessment in the Tox21 HCT-116 p53 Agonism Beta-lactamase Assay, Phase 2 (AID 2283591).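 Further: compound exposure lasted 16 h at 37 °C; actives lower the ATP signal meaning cytotoxicity.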 In short, it runs like this: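 HCT-116 p53-bla cells (4000/well) rested 5 h at 37C, then received compounds in DMSO (217-fold dilution) for 16 h at 37C, 5% CO2. After the CCF4 read, CellTiter-Glo was added; ATP luminescence was read after 30 min at room temperature.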

For experiment [2], the target named is Cellular tumor antigen p53 (Homo sapiens) (UniProt P04637). Nature of the experiment: TOX21_p53_BLA_p2_ratio: Tox21 HCT-116 p53 Agonism Beta-lactamase Assay, Ratio, Phase 2 (AID 2283592). In short, it runs like this: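 Cleaved-to-uncleaved substrate ratio (460 vs 530 nm) measured in HCT116 cells with an inducible beta-lactamase reporter linked to p53 activity. Compounds incubated 16 h at 37C before 2 h room-temperature CCF4-AM loading.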
Cellular tumor antigen p53 (Homo sapiens), sequence (P04637 whole entry, looked up): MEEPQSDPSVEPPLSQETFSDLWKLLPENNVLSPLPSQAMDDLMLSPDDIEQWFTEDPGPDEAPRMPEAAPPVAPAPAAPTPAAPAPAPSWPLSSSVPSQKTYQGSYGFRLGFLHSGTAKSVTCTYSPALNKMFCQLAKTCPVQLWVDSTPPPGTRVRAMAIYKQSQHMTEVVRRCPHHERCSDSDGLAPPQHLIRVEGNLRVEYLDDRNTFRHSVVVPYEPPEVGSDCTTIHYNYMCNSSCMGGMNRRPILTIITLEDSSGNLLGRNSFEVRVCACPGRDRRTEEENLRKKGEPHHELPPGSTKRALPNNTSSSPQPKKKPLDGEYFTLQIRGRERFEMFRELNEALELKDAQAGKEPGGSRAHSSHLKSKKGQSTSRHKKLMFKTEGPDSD

The nature of experiment [3]: TOX21_p53_BLA_p3_viability: Viability Assessment in the Tox21 HCT-116 p53 Agonism Beta-lactamase Assay, Phase 3 (AID 2283593).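 Further: cells exposed to compound for 16 h before reading.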 The procedure, abridged:
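HCT-116 cells (4000/well) rested 5 h at 37C, then got DMSO compounds by pin tool (217-fold dilution) for 16 h at 37C, 5% CO2. After the bla read, CellTiter-Glo was added and luminescence read at 30 min, room temperature.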

The nature of experiment [4]: TOX21_p53_BLA_p5_viability: Viability Assessment in the Tox21 HCT-116 p53 Agonism Beta-lactamase Assay, Phase 5 (AID 2283600). The procedure, abridged:
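Viability is taken from cellular ATP content, measured by luciferase luminescence in the same wells after the beta-lactamase ratio read. Cells are seeded at 4000 per well and exposed to DMSO-dissolved compounds, diluted 217-fold, for 16 h.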

A short description of experiment [5]: CCTE_Harrill_HTTr_Viability_MCF7: CCTE's 6-hour Cell Viability Assessment for the High-Throughput Transcriptomics (HTTr) Platform, in MCF-7 cells cultured in DMEM + 10% fetal bovine serum, Harrill Lab (AID 2284010; active means hit-call score of the fitted dose curve at least 0.9, where 1 is the maximum; inactive means score below 0.9). In short, it runs like this: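 Propidium iodide exclusion, imaged by high-content analysis, gauged viability after a six-hour exposure across eight concentrations. Cells were MCF-7 grown in DMEM with 10% fetal bovine serum; fits run in both directions against DMSO.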

The nature of experiment [6]: CCTE_Harrill_HTTr_Apoptosis_MCF7: CCTE's 6-hour Apoptosis Assessment for the High-Throughput Transcriptomics (HTTr) Platform, in MCF-7 cells cultured in DMEM + 10% fetal bovine serum, Harrill Lab (AID 2284011; active means hit-call score of the fitted dose curve at least 0.9, where 1 is the maximum; inactive means score below 0.9). The procedure, abridged: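 Cells are dosed with test chemicals at eight concentrations and imaged 6 hours later for caspase-3/7 activity using a green fluorogenic detection reagent. Activity is fitted in both directions against DMSO controls.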

Experiment [7] is described as follows: CCTE_Harrill_HTTr_CellCount_MCF7: CCTE's Cell Proliferation Assessment for the High-Throughput Transcriptomics (HTTr) Platform, Harrill Lab (AID 2284012).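 Further: cells exposed to compound for six hours; intended direction is loss of nuclei count meaning fewer cells.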 In short, it runs like this: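 Cell count from high-content imaging of Hoechst-labeled nuclei serves as viability/growth readout. Chemicals were applied to MCF-7 cells in eight concentrations for six hours, with fitting in both directions relative to DMSO.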

The nature of experiment [8]: CCTE_Shafer_MEA_dev_firing_rate_mean: CCTE's Neural Network Formation Assay for Mean Firing Rate, Shafer Lab (AID 2284031; active means hit-call score of the fitted dose curve at least 0.9, where 1 is the maximum; inactive means score below 0.9). The procedure, abridged: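 Spike frequency (spikes/recording length, averaged over active electrodes) was recorded on days 5, 7, 9 and 12 and collapsed to AUC; rat cortical cultures received compound continuously over 12 days of network development.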

A short description of experiment [9]: CCTE_Shafer_MEA_dev_per_burst_spike_percent: CCTE's Neural Network Formation Assay for Percent of Spikes in a Burst, Shafer Lab (AID 2284032; active means hit-call score of the fitted dose curve at least 0.9, where 1 is the maximum; inactive means score below 0.9;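 further: fitted as a decrease in burst spike percentage below DMSO baseline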). In short, it runs like this: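 Value is trapezoidal AUC over recordings on days 5, 7, 9 and 12 of the well-mean fraction of spikes falling in single-electrode bursts; rat cortical cultures exposed continuously from plating, treatment renewed DIV 5 and 9, fitted downward against DMSO.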

Experiment [10] in a line: CCTE_Shafer_MEA_dev_active_electrodes_number: CCTE's Neural Network Formation Assay for Number of Active Electrodes, Shafer Lab (AID 2284040). The procedure, abridged:
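Counts electrodes per well firing at least 5 spikes/min, recorded on days 5, 7, 9 and 12 in rat cortical cultures dosed continuously from plating (treatment refreshed DIV 5, 9). Value is the area under the curve over recordings, fitted downward relative to DMSO.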

A short description of experiment [11]: CCTE_Shafer_MEA_dev_burst_rate: CCTE's Neural Network Formation Assay for Burst Rate, Shafer Lab (AID 2284042; active means hit-call score of the fitted dose curve at least 0.9, where 1 is the maximum; inactive means score below 0.9). The procedure, abridged:
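Primary rat cortical neurons on PEI-coated 48-well MEA plates (laminin added with cells at plating) (16 electrodes/well), exposed from plating to day 12, dosing renewed at DIV 5 and 9. Burst rate averaged over active electrodes, recorded DIV 5, 7, 9, 12, summarized as AUC; loss versus DMSO.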

The nature of experiment [12]: CCTE_Shafer_MEA_dev_bursting_electrodes_number: CCTE's Neural Network Formation Assay for Number of Bursting Electrodes, Shafer Lab (AID 2284043).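 Further: potency is for loss of bursting electrodes relative to DMSO.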 The procedure, abridged: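 Counted: electrodes with burst rate ≥1 per 2 min in each well. Cells: primary rat cortex, 1.5 x 10^5/well, on 16-electrode MEA wells. Exposure: DIV 0–12, compound renewed DIV 5 and 9. Recording days 5, 7, 9, 12; AUC vs DMSO baseline.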

The nature of experiment [13]: CCTE_Shafer_MEA_dev_per_burst_interspike_interval: CCTE's Neural Network Formation Assay for Burst Interspike Interval, Shafer Lab (AID 2284044; active means hit-call score of the fitted dose curve at least 0.9, where 1 is the maximum; inactive means score below 0.9;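 further: potency for a decrease of within-burst interspike interval below DMSO level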). The procedure, abridged:
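Developmental network-formation MEA in primary rat cortical cultures with exposure spanning days 0–12. Within-burst ISI is averaged per well and integrated across recording days by area under the curve, with DMSO as negative control baseline.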

A short description of experiment [14]: CCTE_Shafer_MEA_dev_burst_duration_mean: CCTE's Neural Network Formation Assay for Mean Burst Duration, Shafer Lab (AID 2284045; active means hit-call score of the fitted dose curve at least 0.9, where 1 is the maximum; inactive means score below 0.9). The procedure, abridged:
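Network-formation assay in primary rat cortical neurons; treatment spans twelve days of development. Mean burst duration per well is integrated by trapezoidal AUC and fitted in the loss-of-signal direction against DMSO baseline.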

Experiment [15] in a line: CCTE_Shafer_MEA_dev_interburst_interval_mean: CCTE's Neural Network Formation Assay for Mean Interburst Interval, Shafer Lab (AID 2284046; active means hit-call score of the fitted dose curve at least 0.9, where 1 is the maximum; inactive means score below 0.9;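 further: well-mean interburst interval of bursting electrodes as AUC over four recording days; curve fitted for decrease in interburst interval relative to DMSO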). The procedure, abridged:
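Recordings on days 5, 7, 9 and 12 give well-mean interburst interval across actively bursting electrodes, summarized as area under the curve. Cultures: rat cortical neurons, continuous exposure from day 0, compound renewed at feeds; decrease analyzed versus DMSO.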

A short description of experiment [16]: CCTE_Shafer_MEA_dev_inter_network_spike_interval_mean: CCTE's Neural Network Formation Assay for Mean Inter-network Spike Interval, Shafer Lab (AID 2284047; active means hit-call score of the fitted dose curve at least 0.9, where 1 is the maximum; inactive means score below 0.9). The procedure, abridged: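 Primary rat cortical neurons on 16-electrode MEA wells, exposed from plating day 0 through DIV 12, compound renewed at DIV 5 and 9 media changes. Mean interval between network-spike peaks recorded DIV 5, 7, 9, 12; collapsed as trapezoidal AUC, fitted downward versus DMSO.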

A short description of experiment [17]: CCTE_Shafer_MEA_dev_network_spike_number: CCTE's Neural Network Formation Assay for Number of Network Spikes, Shafer Lab (AID 2284048; active means hit-call score of the fitted dose curve at least 0.9, where 1 is the maximum; inactive means score below 0.9;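 further: synchronized bursts across electrodes counted on days 5 7 9 12 and integrated as AUC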). In short, it runs like this: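 Extracellular recordings from 16-electrode wells track network formation in rat cortical cultures under continuous treatment from plating. The endpoint is network spike number, expressed as AUC across DIV 5–12 relative to DMSO vehicle.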

A short description of experiment [18]: CCTE_Shafer_MEA_dev_network_spike_peak: CCTE's Neural Network Formation Assay for Mean Number of Electrodes in Network Spike, Shafer Lab (AID 2284049; active means hit-call score of the fitted dose curve at least 0.9, where 1 is the maximum; inactive means score below 0.9;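 further: fitted for loss of signal meaning fewer electrodes in network spikes than DMSO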). The procedure, abridged: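 Continuous 12-day exposure of rat cortical cultures, starting at plating, on MEA plates. Endpoint: electrodes participating in network-spike peaks, AUC across DIV 5–12, DMSO as negative control.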

The nature of experiment [19]: CCTE_Shafer_MEA_dev_spike_duration_mean: CCTE's Neural Network Formation Assay for Mean Spike Duration, Shafer Lab (AID 2284051; active means hit-call score of the fitted dose curve at least 0.9, where 1 is the maximum; inactive means score below 0.9;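 further: mean network spike duration pooled as area under curve over DIV 5 to 12 recordings; potency for a decrease in mean network spike duration versus DMSO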). The procedure, abridged: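 Primary rat cortical neurons on 16-electrode MEA wells (PEI-coated, laminin in plating drop), exposed from plating through DIV 12 with compound renewed at DIV 5 and 9. Mean network-spike duration recorded DIV 5, 7, 9, 12; trapezoidal AUC across days, DMSO baseline.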

The nature of experiment [20]: CCTE_Shafer_MEA_dev_network_spike_duration_std: CCTE's Neural Network Formation Assay for Standard Deviation of Network Spike Duration, Shafer Lab (AID 2284052; active means hit-call score of the fitted dose curve at least 0.9, where 1 is the maximum; inactive means score below 0.9;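 further: area under curve of spike duration SD across recording days 5 to 12; hits are decreases in network spike duration SD versus DMSO vehicle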). The procedure, abridged:
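Primary rat cortical neurons on PEI-coated 16-electrode MEA wells, exposed from plating day 0 through day 12 with compound renewed at DIV 5 and 9. Network spike duration SD recorded on days 5, 7, 9, 12, collapsed as trapezoidal AUC; loss-of-signal fit versus DMSO.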

Experiment [21] is described as follows: CCTE_Shafer_MEA_dev_per_network_spike_spike_number_mean: CCTE's Neural Network Formation Assay for Mean Number of Spikes in a Network Spike, Shafer Lab (AID 2284053; active means hit-call score of the fitted dose curve at least 0.9, where 1 is the maximum; inactive means score below 0.9). The procedure, abridged: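 Primary rat cortical neurons on 48-well, 16-electrode MEA plates were exposed from plating to DIV 12, with dosing renewed on DIV 5 and 9. Spikes per network spike (0.05 s peak window) were recorded on DIV 5, 7, 9 and 12 and collapsed as trapezoidal AUC versus DMSO.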

Experiment [22] is described as follows: CCTE_Shafer_MEA_dev_per_network_spike_spike_percent: CCTE's Neural Network Formation Assay for Percent of Spikes in a Network Spike, Shafer Lab (AID 2284054; active means hit-call score of the fitted dose curve at least 0.9, where 1 is the maximum; inactive means score below 0.9). In short, it runs like this:
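Developing networks of rat cortical neurons are dosed at day 0 and recorded extracellularly four times up to day 12. The endpoint is the area under the curve of percent spikes in network spikes, fitted in the negative direction relative to DMSO.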

The nature of experiment [23]: CCTE_Shafer_MEA_dev_LDH: CCTE's Lactate Dehydrogenase Assay for Cytotoxicity in the Neural Network Formation Assay, Shafer Lab (AID 2284068).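 Further: exposure for twelve days from plating with re-dosing on DIV 5 and 9.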 In short, it runs like this:
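Primary rat cortical neurons were plated on PEI/laminin MEA plates and exposed from day 0 for twelve days, with compound renewed at DIV 5 and 9. Cytotoxicity was determined by spectrophotometric LDH assay relative to DMSO.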

Experiment [24] is described as follows: TAMU_PeakParms_SingleDonor1434_Chronotropy: Texas A&M University (TAMU) 1.5-hr Human Induced Pluripotent Stem Cell (iPSC)-derived Cardiomyocytes Calcium (Ca+2) Flux Assay for Cardiotoxicity: Chronotropy (changes in peak frequency) (AID 2284217; active means hit-call score of the fitted dose curve at least 0.9, where 1 is the maximum; inactive means score below 0.9). The following applies: actives raise or lower the signal. The procedure, abridged:
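iPSC-derived cardiomyocytes (single donor 1434) dosed at 0.2, 1, 10 and 100 uM in 0.5% DMSO for 1.5 h at 37C; Ca2+ dye fluorescence gave average beat frequency. Zero-beat points removed; bidirectional fit versus DMSO, POD as EC05.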

The nature of experiment [25]: TAMU_PeakParms_SingleDonor1434_Asystole: Texas A&M University (TAMU) 1.5-hr Human Induced Pluripotent Stem Cell (iPSC)-derived Cardiomyocytes Calcium (Ca+2) Flux Assay for Cardiotoxicity: Asystole (quiescence of beating) (AID 2284328). The procedure, abridged: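 Human iPSC-derived cardiomyocytes (donor 1434) were exposed to 0.2, 1, 10 and 100 uM compound in 0.5% DMSO for 90 min at 37C. Ca2+-dye fluorescence gave average peak frequency; POD is EC95, a 95% beat-rate drop versus DMSO.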

The target in experiment [26] is Cellular tumor antigen p53 (Homo sapiens) (UniProt P04637). Nature of the experiment: TOX21_p53_BLA_p4_ratio: Tox21 HCT-116 p53 Agonism Beta-lactamase Assay, Ratio, Phase 4 (AID 2283601). The procedure, abridged: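 HCT116 cells carrying an inducible beta-lactamase reporter were plated at 4000 cells/well, rested 5 h, then exposed to compounds in DMSO (217-fold dilution) for 16 h at 37C. CCF4-AM substrate was loaded 2 h at room temperature; 460/530 nm emission ratio scored gain-of-signal versus DMSO.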

For experiment [27] the target is unchanged. Nature of the experiment: TOX21_p53_BLA_p5_ratio: Tox21 HCT-116 p53 Agonism Beta-lactamase Assay, Ratio, Phase 5 (AID 2283599). In short, it runs like this:
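HCT-116 cells carrying a p53-inducible beta-lactamase reporter were seeded at 4000 cells/well and dosed after 5 h with compound in DMSO (217-fold dilution). After 16 h at 37C, CCF4-AM substrate was added for 2 h, and the 460/530 nm emission ratio was scored as gain-of-signal versus DMSO.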

SMILES strings stand for the structures. Inconclusive results are not listed. Activity calls are given as the source filed them. How the source made its calls, unless noted: active means hit-call score of the fitted dose curve at least 0.9, where 1 is the maximum; inconclusive means response in the unintended direction; inactive means score below 0.9.

In general, AC50 refers to the concentration at which the activity in the assay is half-maximal. For `c1ccc2cc3c4ccccc4c4ccccc4c3cc2c1`, the result in experiment [1], in experiment [2], in experiment [3], in experiment [4], in [5] and in experiment [6] was inactive. Also, the outcome in [7], in experiment [8], in experiment [10], in experiment [11], in experiment [14] and in experiment [15] was inactive. The outcome in [16], in experiment [17], in experiment [20], in experiment [21] and in [25] was inactive. Besides, the AC50 is 1.97 µM (active) in experiment [9]; 3.01 µM (active) in [12]; 1.97 µM (active) in [13]; 1.98 µM (active) in experiment [18]; 2.97 µM (active) in experiment [19]; 3.23 µM (active) in [22]. Besides, the AC50 in experiment [23] was 2.33 µM (active); in experiment [24], 0.71 µM (active).
In the case of `O=C1c2ccccc2C(=O)C1c1ccc(Br)cc1`, the call in [1], in experiment [2], in experiment [3], in experiment [4] and in experiment [26] was inactive.
Consider `Nc1ccc2cc(S(=O)(=O)O)cc(O)c2c1`, for which the outcome in experiment [1], in experiment [2], in experiment [3], in [27] and in [26] was inactive.
Consider `Cn1c(=O)c2[nH]c(Br)nc2n(C)c1=O`, for which the call in experiment [1], in [2], in experiment [3], in experiment [27], in [4] and in experiment [26] was inactive.
Turning to `C=CC1=C(C(=O)O)N2C(=O)[C@@H](NC(=O)C(=NOCC(=O)O)c3csc(N)n3)[C@H]2SC1`, the outcome in experiment [1], in experiment [2], in experiment [3], in [27] and in [26] was inactive.
